Measurements taken from PubChem BioAssay AID651813 (National Center for Advancing Translational Sciences (NCATS), 2012).
The campaign covered roughly 2,100 compounds. About 1,100 (52%) were called active. Another 27% or so got no clear call; they are omitted. The set was probably picked from earlier hits. This is one part of the list. Unmarked numbers belong to inactive results. The call rests on the fitted dose curve; in most records, active means well fitted inhibition curve with a large enough effect; inconclusive means small, poorly fitted or top-dose-only effect; inactive means no such curve, though single readings can be large or run the other way.

target: DNA dC->dU-editing enzyme APOBEC-3G (Homo sapiens) (UniProt Q9HC16); assay: qHTS for inhibitors of Vif-A3G interactions: Cherry picks counterscreen; conditions: HeLa A3G-eYFP + Vif (tagged APOBEC3G with the HIV-1 protein that degrades it), eYFP fluorescence, 24 h;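 further: hits raise yellow fluorescence by blocking Vif-driven A3G-eYFP degradation; nearly all actives have a fitted effect of over 70% in size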;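 on max response: max response given as percent of control signal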
In short: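 Readout is eYFP fluorescence (488 nm excitation, 500-530 nm emission) measured on Acumen Explorer after 24 h compound exposure, several concentrations, at 37 deg C. Cells: HeLa stably co-expressing Vif and C-terminally eYFP-tagged A3G; MG132 positive control.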
Potency means the concentration at half of the fitted maximal effect.

Sequence of DNA dC->dU-editing enzyme APOBEC-3G (Homo sapiens) (Q9HC16 whole entry, looked up): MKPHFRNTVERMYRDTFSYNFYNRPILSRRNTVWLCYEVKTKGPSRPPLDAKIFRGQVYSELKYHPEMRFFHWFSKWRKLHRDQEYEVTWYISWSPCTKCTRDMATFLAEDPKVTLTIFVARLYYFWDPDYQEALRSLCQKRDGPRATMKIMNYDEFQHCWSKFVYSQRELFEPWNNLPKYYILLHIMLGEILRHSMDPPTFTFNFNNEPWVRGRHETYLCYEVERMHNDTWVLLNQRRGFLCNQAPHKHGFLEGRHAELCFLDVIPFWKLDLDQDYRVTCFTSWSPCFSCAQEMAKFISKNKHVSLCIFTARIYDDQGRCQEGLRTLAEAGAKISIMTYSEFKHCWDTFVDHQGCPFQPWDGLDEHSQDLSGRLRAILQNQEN

Row | Structure (SMILES) | max response [%] | Potency
1 | CCOC(=O)Cn1c(=O)c(-c2cc(Br)ccc2N)nc2ccccc21 |  | 8.2 µM (active)
2 | COc1ccc(N(C)S(=O)(=O)c2cccc3cccnc23)c(OC)c1 |  | 14 µM (active)
3 | CCN1/C(=C/c2cc[n+](C)cc2)C=Cc2cc(C)ccc21 |  | 23.1 µM (active)
4 | N#CC1=C2SCC(O)(c3ccccc3)N2C(=O)CC1c1ccccc1 (stereo not given) |  | 5.59 µM (active)
5 | Cc1ccc(C)c(NC(=O)N2CC=C(c3c[nH]c4ccccc34)CC2)c1 |  | 16.4 µM (active)
6 | Cc1ccc(NC2=C(Cl)C(=O)N(C3CCCCC3)C2=O)cc1 | 6.01 | 
7 | COC(=O)c1ccccc1NC(=O)C1CC(=O)N(c2ccc(OC)cc2)C1 (stereo not given) | -25.1 | 
8 | CCC(=O)Nc1ccccc1-c1nc2ccccc2n(C(C)C(=O)Nc2ccc(OC)cc2)c1=O (stereo not given) |  | 8.2 µM (active)
9 | Cc1cccc(C(=O)Nc2nnc(C3=COCCO3)o2)c1 | -1.82 | 
10 | COc1ccc(-c2cc(-c3nnc(COC(=O)c4ccncc4)o3)c3ccccc3n2)cc1OC | -0.16 | 
11 | N#CCSc1ccccc1NC(=O)CN1C(=O)C2CC=CCC2C1=O (stereo not given) |  | 11.2 µM (active)
12 | CN1CCC(OC(=O)c2cc3cc(Cl)cc(Cl)c3oc2=O)CC1 | 17.4 | 
13 | Cc1cc(NC(=O)CSc2nc(-c3cccs3)nc3ccccc23)no1 |  | 3.53 µM (active)
14 | O=C(NCCN1C(=O)S/C(=C\c2ccc(OC(F)F)cc2)C1=O)c1cnccn1 |  | 12.5 µM (active)
15 | CCN1C(=S)SC(=O)C1=C1C=C(C)N(Cc2ccco2)C(C)=C1 |  | 15.8 µM (active)
16 | O=C(NCCc1ccccc1Cl)c1ccc(Cn2c(=O)c3cccn3c3cccnc32)cc1 |  | 14.6 µM (active)
17 | COc1cc(/C=C2\COC/C(=C\c3ccc(O)c(OC)c3)C2=O)ccc1O |  | 8.86 µM (active)
18 | CCCCOc1ccc(/C=C/C2=CC(C)(C)NC(=S)N2)cc1OCC | -1.97 | 
19 | N#CC1=C(N)C(C#N)(C#N)[C@H](c2c(F)cccc2F)[C@H]2CC3(CC=C12)OCCO3 |  | 16.4 µM (active)
20 | NC(=O)C1CCN(c2nc3ccccc3nc2NS(=O)(=O)c2ccc(Br)cc2)CC1 | -5.92 | 
21 | COc1ccc(NC(=S)NN(C)C(=S)Nc2ccc(OC)cc2)cc1 |  | 6.27 µM (active)
22 | Cc1cccc2cc3c(N)c(C(=O)N4CCc5ccccc54)sc3nc12 |  | 7.31 µM (active)
23 | C=CCN1C(=O)/C(=C/c2ccc(O)c(OC)c2)S/C1=N/c1nccs1 |  | 4.61 µM (active)
24 | CCC(=O)Nc1nonc1-c1nc2ccccc2n1Cc1ccccc1 |  | 14 µM (active)

Row | Structure (SMILES) | max response [%] | Potency
25 | C=CCOc1c(Cl)cc(C(=S)N2CCCC2)cc1OCC |  | 15.8 µM (active)
26 | COc1ccc(C(=O)c2cc([N+](=O)[O-])ccc2N2CCCC2)cc1 |  | 7.04 µM (active)
27 | COc1cc(/C=N/Nc2ccc(Cl)nn2)cc(OC)c1O | -0.979 | 
28 | Cc1cc(C)c[n+](-c2nc3ccccc3nc2[N-]S(=O)(=O)c2ccc(Br)s2)c1 |  | 23.1 µM (active)
29 | CCN1C/C(=C/c2cccc([N+](=O)[O-])c2)C(=O)/C(=C/c2cccc([N+](=O)[O-])c2)C1 |  | 5.59 µM (active)
30 | COc1ccc(S(=O)(=O)Nc2cc(Sc3ncn[nH]3)c(O)c3ccccc23)cc1 | -11.5 | 
31 | Cc1cc(/C=C2\SC(=S)N(C)C2=O)c(C)n1-c1ccccc1O |  | 18.4 µM (active)
32 | Cc1cccc(C)c1NC(=S)NC(C)CCc1ccccc1 (stereo not given) | -1.19 | 
33 | CS(=O)(=O)N1N=C(c2ccccc2)CC1c1ccc2c(c1)OCO2 (stereo not given) |  | 12.5 µM (active)
34 | O=[N+]([O-])c1ccc(-c2ccc(/C=N/Nc3nc(NCc4ccccc4)nc(N4CCOCC4)n3)o2)cc1 |  | 10.3 µM (active)
35 | N#C/C(=C\c1ccc(-c2ccc(F)cc2F)o1)c1nc2ccccc2[nH]1 |  | 8.2 µM (active)
36 | CC(C)C1C(=O)N(Cc2cn(CCC3OCCCO3)nn2)CCS(=O)(=O)N1Cc1ccc(-c2cccc(CO)c2)cc1 (stereo not given) | -8.99 | 
37 | COc1ccc(C)cc1Nc1c2c(nc3ccccc13)CCC2 |  | 0.886 µM (active)
38 | CCc1cc(/C=C/c2ccnc3ccccc23)ccc1N(C)C |  | 20.6 µM (active)
39 | CCS(=O)(=O)N1N=C(c2cccc(NS(C)(=O)=O)c2)CC1c1ccc(C)cc1 (stereo not given) |  | 23.1 µM (active)
40 | CC1(C(=O)NCc2ccc(F)c(F)c2)Cc2c(-c3cccc(C(N)=O)c3)ccnc2O1 (stereo not given) |  | 17.7 µM (active)
41 | COc1ccc(NC(=O)C(NC(=O)/C=C\c2ccc3c(c2)OCO3)c2ccccc2)cc1 (stereo not given) | -17 | 
42 | CC(=O)c1cccc(-c2ccnc3c2CC(C(=O)NCC2CCOCC2)O3)c1 (stereo not given) |  | 5.59 µM (active)
43 | Cc1c(C(=O)Nc2cccnc2)oc2ccc(Br)cc12 |  | 12.5 µM (active)
44 | CC1=CC(C)(C)NC(=S)N1c1ccc2ccccc2c1 | 5 | 
45 | COc1ccccc1/C=N/NC(=O)c1cc2c(OC)c(OC)ccc2[nH]1 |  | 5.59 µM (active)
46 | O=C1CC(c2ccccc2)Cc2[nH]c(=O)c(-c3nc(-c4cccc(Cl)c4)cs3)cc21 (stereo not given) |  | 2.59 µM (active)
47 | O=C1OC(/C(=C\Nc2cc(Cl)ccc2O)[N+](=O)[O-])c2ccccc21 (stereo not given) | 4.09 | 
48 | Cc1cc(N/N=C/c2ccc([N+](=O)[O-])o2)nc2ccccc12 |  | 23.1 µM (active)

Row | Structure (SMILES) | max response [%] | Potency
49 | CC(C)CC(=O)NC(=S)N(Cc1ccccc1)Cc1ccccc1 | -12.5 | 
50 | CCOc1ccc(C(C)=O)cc1COc1cccnc1[N+](=O)[O-] |  | 12.5 µM (active)
51 | COc1ccc(N=Cc2sc(O)c3ccccc23)cc1 |  | 3.96 µM (active)
52 | CCN1/C(=C/C=C2/SC(=Nc3cccc4ncccc34)N(C)C2=O)Sc2ccccc21 |  | 4.11 µM (active)
53 | Cc1cccc(C)c1OCCNC(=O)C(=O)NCc1ccco1 |  | 2.8 µM (active)
54 | COc1cc(/C=C2/SC(=Nc3ccc(O)cc3)NC2=O)ccc1O |  | 14.6 µM (active)
55 | CN(C)c1ccc(/C=C/c2ccnc3ccc(I)cc23)cc1 |  | 5.17 µM (active)
56 | CCc1ccc(N=Nc2ccc(O)c3[nH]cnc23)cc1 |  | 7.31 µM (active)
57 | COc1ccc(NC(=O)C2(C)Cc3c(-c4cccc(NC(C)=O)c4)ccnc3O2)cn1 (stereo not given) |  | 1.98 µM (active)
58 | COc1ccccc1Nc1cc2cc(Br)ccc2c(=O)[nH]1 |  | 15.8 µM (active)
59 | COc1ccccc1Nc1nnc(SCC2CCCCO2)s1 (stereo not given) |  | 17.7 µM (active)
60 | Cn1c(=O)c(N)c2c3c(c(Br)ccc31)C(=O)c1ccccc1-2 | 44.6 | 
61 | Cc1c(Cl)cccc1-c1ccc(/C=C(\C#N)c2nc3ccccc3[nH]2)o1 |  | 10.3 µM (active)
62 | Cc1cccc(-n2c(N)c(-c3nc4ccccc4n3C)c3nc4ccccc4nc32)c1 | -1.87 | 
63 | CCN(CC)c1ccc(/C=c2/sc3nnc(-c4ccccc4C)n3c2=O)cc1 |  | 23.1 µM (active)
64 | C=C(C(=O)c1ccccc1)C(NC(C)(C)C)c1ccccc1 (stereo not given) |  | 14 µM (active)
65 | Cc1nc2c3cc(F)ccc3n(Cc3ccccc3)c2s1 |  | 7.04 µM (active)
66 | Cc1ccc(F)c(S(=O)(=O)NC(=O)C2(C)CCN2C(=O)Cc2ccc(Cl)cc2Cl)c1 (stereo not given) | 13 | 
67 | Nc1nonc1-c1nc2ccccc2n1Cc1ccc(F)cc1 |  | 12.5 µM (active)
68 | Cn1cccc1/C=C1\SC(=Nc2ccccc2)NC1=O |  | 2.5 µM (active)
69 | Cc1cc(C(=O)N/N=C/c2ccc3c(c2)OCO3)c2ccccc2n1 |  | 7.9 µM (active)
70 | COC(=O)C1=C(C)NC2=C(C(=O)CC(c3cccs3)C2)C1c1ccsc1 (stereo not given) |  | 12.5 µM (active)
71 | O=C(NC(=S)Nc1ccccc1N1CCCCC1)c1ccccc1 | 8.17 | 
72 | COc1ccc(-n2c(O)c(/C=N/NS(=O)(=O)c3ccc(C)c([N+](=O)[O-])c3)c3ccccc3c2=O)cc1OC |  | 4.61 µM (active)

Row | Structure (SMILES) | max response [%] | Potency
73 | CN1CCc2c(sc(NC(=O)CSc3ccc(F)cc3)c2-c2nc3ccccc3s2)C1 |  | 2.59 µM (active)
74 | CCOC(=O)CSC1=C(C#N)C(c2ccc(C)s2)CC(=O)N1 (stereo not given) |  | 1.77 µM (active)
75 | Cc1cc(N2CCCC2)ccc1/C=C1\NC(=S)N(C)C1=O |  | 1.64 µM (active)
76 | CCc1sc(-c2cc3ccc(O)cc3oc2=O)nc1-c1ccc(C)cc1 |  | 2.59 µM (active)
77 | O=C1c2cccc3c([N+](=O)[O-])ccc(c23)C(=O)N1c1ccccn1 | 54.4 | 
78 | COc1cccc(C(=O)Nc2sc3c(c2C#N)CCN(C(C)=O)C3)c1 |  | 3.96 µM (active)
79 | CCN(CC)C(=O)Cn1c(=O)n(-c2ccccc2)c(=O)c2c3c(sc21)CCC3 | -20.5 | 
80 | O=c1[nH]c2ccccc2n2c(C(F)(F)F)nnc12 |  | 20.6 µM (active)
81 | CCCN1CCc2c(sc(NC(=O)c3ccc(S(=O)(=O)N4CCN(C(=O)OCC)CC4)cc3)c2C(N)=O)C1 |  | 23.1 µM (active)
82 | Cc1ccc(NC(=S)N=Nc2c(O)n(C)c3ccc(S(=O)(=O)N4CCOCC4)cc23)cc1 | 0.754 | 
83 | O=c1c2cc3ccccc3n2cnn1Cc1ccccc1F |  | 12.5 µM (active)
84 | COc1ccc(NC(=S)Nc2ncccc2C)c(OC)c1 | -0.005 | 
85 | N#C/C(=C/c1ccc(N2CCCCCC2)o1)c1ccc(Cl)cc1 |  | 2.91 µM (active)
86 | CCn1c(/C=C/c2ccc([N+](=O)[O-])o2)nc2ccccc2c1=O |  | 20.6 µM (active)
87 | COc1ccccc1N=C1NC(=O)/C(=C/c2ccc(N(C)C)cc2)S1 | 38.1 | 
88 | COc1ccc(/C=N/NC(=O)c2ccccc2Cl)cc1CSc1nc2ccccc2s1 |  | 3.14 µM (active)
89 | O=C1[C@@H]2[C@@H](CN3CN(c4ccccc4)N=C(c4ccccc4)[C@@]23c2ccccc2)C(=O)N1c1ccccc1 | 3.63 | 
90 | Cc1ccc(NC(=O)CO/N=C/c2ccc(N(C)C)cc2)cc1 |  | 23.1 µM (active)
91 | O=C1c2ccccc2C(=O)c2cc(N3CCCCC3)ccc21 |  | 6.27 µM (active)
92 | CC1CCN(c2ccc3c(c2)S(=O)(=O)c2cccc(C(=O)NCc4cccc(F)c4)c2C3=O)CC1 |  | 14 µM (active)
93 | CCSC1=NSC2=NC(=O)/C(=C\c3coc4ccccc4c3=O)C(=N)N12 |  | 16.4 µM (active)
94 | O=C(NNC1=Nc2cccc3cccc1c23)c1ccc(Br)cc1 |  | 23.1 µM (active)
95 | Cc1c(C(=O)C(=O)N2CC=C(c3ccccc3)CC2)c2ccccc2n1C |  | 7.04 µM (active)
